According to the supplement of paper PMC3334620:
In all, about 33,000 sequences were measured (“E-score (-0.5 to 0.5)”: median about -0.016, highest 2% from about 0.32 on). The sample as a whole holds a higher share of the highest values than the screen did.

Target: T1, Stp1 (UniProt B3LFK1)
T1 sequence: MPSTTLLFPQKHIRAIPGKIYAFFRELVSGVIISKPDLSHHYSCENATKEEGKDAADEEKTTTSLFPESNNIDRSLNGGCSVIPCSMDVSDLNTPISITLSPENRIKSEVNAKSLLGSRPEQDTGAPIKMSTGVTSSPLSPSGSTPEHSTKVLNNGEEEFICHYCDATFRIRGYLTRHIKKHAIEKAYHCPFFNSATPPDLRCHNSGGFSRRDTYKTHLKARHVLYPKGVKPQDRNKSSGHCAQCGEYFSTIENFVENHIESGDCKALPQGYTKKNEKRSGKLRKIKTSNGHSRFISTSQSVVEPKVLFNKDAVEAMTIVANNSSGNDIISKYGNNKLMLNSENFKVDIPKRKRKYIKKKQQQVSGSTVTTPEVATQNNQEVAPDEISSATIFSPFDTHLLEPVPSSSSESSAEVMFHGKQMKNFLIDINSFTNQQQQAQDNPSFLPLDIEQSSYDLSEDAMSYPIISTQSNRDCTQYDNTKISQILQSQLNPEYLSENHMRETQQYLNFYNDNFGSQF
Test: PBM E-score (8-mer binding enrichment) (E-score (-0.5 to 0.5)); higher = stronger / more preferred TF binding
Details: protein concentration: 200 nM; construct: GST-full length
Method: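 Universal 'all 10-mer' protein binding microarrays (Agilent AMADID 015681) probed with GST-tagged S. cerevisiae TFs (full-length or DBD) made by in vitro transcription/translation (PURExpress), about 100-200 nM. Bound TF was detected with fluorescent anti-GST. Each ungapped 8-mer (which stands for itself and its reverse complement) is scored by the PBM enrichment score (E-score), a modified Wilcoxon-Mann-Whitney statistic from -0.5 to +0.5, computed with the Universal PBM Analysis Suite. Scale: above 0.35 generally sequence-specific binding.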

| Sequence | PBM E-score |
| --- | --- |
| CTGGATAA | 0.0621 |
| AAAGGCGC | 0.402 |
| GACGGCCC | 0.069 |
| ACAAGATG | -0.052 |
| CCGCGCTC | 0.235 |
| ATTCCGTA | 0.106 |
| ACAGAGAA | -0.0516 |
| ATGGGTCA | -0.255 |
| ACGGCGCA | 0.482 |
| CTTGCGCA | 0.223 |
| ATGGCTTG | -0.0553 |
| AGACTCAG | -0.133 |
| AAAGCCGA | -0.0141 |
| AGTGCGGG | -0.0896 |
| AGCGGCGG | 0.337 |
| CCTGCTCC | 0.0227 |
| ACAAGGGC | -0.0113 |
| AAGGCACC | 0.402 |
| AGTGCCTA | 0.21 |
| CCCTTGCA | -0.163 |
| GATGGCAC | 0.196 |
| AATGGCAC | 0.275 |
| AAAACGGC | 0.403 |
| CATGGTCA | 0.103 |
| GCACTAAC | 0.042 |
| GAGCTCTA | -0.101 |

| Sequence | PBM E-score |
| --- | --- |
| GATGGTCC | -0.219 |
| CACGCGGG | 0.143 |
| CCCGTGTA | 0.0889 |
| CTCTGGTA | -0.177 |
| AACTGGAT | 0.0626 |
| AGGGCGAT | 0.0677 |
| AACAAATT | 0.232 |
| AGGCGGTA | -0.0932 |
| AGCGGCGC | 0.452 |
| CACGGTCC | -0.109 |
| AATAGACC | -0.159 |
| CTAAACTA | -0.0468 |
| CAAAGCCG | 0.316 |
| CAAACGGC | 0.459 |
| GAAACGCC | 0.289 |
| CACGGTAG | -0.0367 |
| GATCCATA | 0.134 |
| CTGCGCGC | 0.269 |
| TATCAGAA | 0.22 |
| GGCACTAA | 0.392 |
| CCTTAACC | -0.221 |
| ACGAGGCT | 0.323 |
| ATAAGCCG | 0.0578 |
| CAACGCCC | 0.0959 |
| CGTGCCGC | 0.475 |
| CCTGCGCC | 0.295 |

| Sequence | PBM E-score |
| --- | --- |
| CCGCGTAG | 0.25 |
| ATCTCCTC | -0.209 |
| GTCCTGTA | -0.121 |
| CAAACTAG | -0.107 |
| CAGGCGCG | 0.113 |
| TGGGCACA | 0.135 |
| ACCTTGTA | 0.0137 |
| TCGCCTCA | 0.281 |
| GAAGGCGA | 0.129 |
| CGGTAAGA | 0.0116 |
| ATAGCGCC | 0.357 |
| ATCAACCG | -0.0921 |
| CCCGGCGG | -0.317 |
| GAAGGCAC | 0.368 |
| AGGGCGCA | 0.205 |
| CGATCAGA | -0.053 |
| CAGCCGCC | 0.0812 |
| AGAGGCAG | -0.125 |
| CAGCTAAC | -0.171 |
| AAGTCAGC | 0.0691 |
| CCCGCGTA | -0.0603 |
| GAGGTCAC | -0.123 |
| ACGGCTCG | 0.444 |
| CCCGCGCG | 0.328 |
| GCCGTGCA | 0.478 |
| TATCGTCA | -0.0796 |

| Sequence | PBM E-score |
| --- | --- |
| AGGCGCTC | 0.137 |
| ATCGCCGA | 0.212 |
| CACGAGGG | -0.253 |
| GACTTGGC | -0.232 |
| CTCCCTGC | -0.293 |
| AAAAACGC | 0.125 |
| ATTCGCCC | -0.0713 |
| AACGGCCG | 0.333 |
| ACCTTACC | 0.0147 |
| ACTCACAC | -0.063 |
| CGTTGACA | 0.0374 |
| TAACGGCA | 0.31 |
| CTGCCCCC | -0.327 |
| CCGTGCGC | 0.433 |
| ATGGTAAA | 0.0118 |
| ATAGCCGC | 0.298 |
| CTTTCTCC | -0.244 |
| GGCCGCGA | -0.0392 |
| GCTGATCC | -0.116 |
| TAGCCGCA | 0.348 |
| CGGCACCC | 0.338 |
| GATTTGCC | 0.219 |
| CCCCGTTC | -0.235 |
| CGGCGTAC | 0.36 |
| TAACCCCA | -0.336 |
| CACTGCCC | -0.071 |

| Sequence | PBM E-score |
| --- | --- |
| ATACGGCC | 0.406 |
| CCCGTCCA | -0.00501 |
| ACACGGCT | 0.458 |
| CATAGGGC | 0.152 |
| CAGCGCCG | 0.446 |
| GCCGCGGA | 0.343 |
| CGCATTAA | 0.144 |
| ATTTGGTA | 0.144 |
| TCGGCACA | 0.135 |
| GCCGCTCC | 0.398 |
| AGAGGCGA | 0.135 |
| ACGCCTCC | -0.102 |
| AGGCACAC | 0.0169 |
| AGTGCCGA | 0.322 |
| ACTCGGCA | 0.324 |
| CGAACGGC | 0.467 |
| CTCGACGA | -0.13 |
| CCCGTTCA | -0.132 |
| TCGTGGCA | 0.102 |
| CAGCGAAA | -0.0495 |
| CGGGCACG | 0.139 |
| CGGCGAAA | 0.354 |
| ACCGGCAT | 0.0121 |
| AGTTCTAA | -0.0232 |
| CTCGCCAA | 0.0165 |
| GCAGAAAC | 0.234 |

| Sequence | PBM E-score |
| --- | --- |
| GAACTGAC | 0.0623 |
| ACTACGGG | -0.222 |
| GCTTAGAC | -0.11 |
| CAGGCGTC | -0.00022 |
| AATGCGGT | -0.0107 |
| CGGCTCCC | 0.187 |
| CAGCCACA | 0.161 |
| AGAACGGA | 0.102 |
| ATTGCCCG | -0.0444 |
| ACACGGAG | 0.295 |
| CGTTTATA | 0.331 |
| ACGCCTTC | 0.204 |
| AGTTCATG | 0.0464 |
| ATGTGGCG | 0.322 |
| CCCGCTCC | -0.241 |
| TCGGCAGA | -0.0589 |
| AGTAGCTA | -0.16 |
| GACGGCTA | 0.235 |
| AATCCGCG | 0.111 |
| AGAGGTCG | -0.096 |
| CCTTGCGC | 0.138 |
| CCATGCCC | -0.0806 |
| AAGGAGAA | -0.131 |
| ACCCAACT | -0.178 |
| GCCGCTCA | 0.381 |
| AGCGAAAG | -0.138 |

| Sequence | PBM E-score |
| --- | --- |
| CTCAGTCC | -0.195 |
| CCAACCTA | -0.175 |
| ACGAGCCT | -0.0868 |
| CCACGGAG | 0.159 |
| GCCGCGCC | 0.46 |
| TAACCACA | -0.022 |
| AAAAGAAC | 0.0475 |
| CGGCGACA | 0.369 |
| GCCGTGCC | 0.487 |
| ACGCTAAG | 0.00258 |
| AGGCACAT | 0.276 |
| CTCGGTTA | -0.119 |
| CACGCGGA | 0.294 |
| ATATTCGG | 0.0873 |
| CGCCCTGA | 0.0616 |
| CGAGTCCG | 0.128 |
| ATGGTGCG | -0.0219 |
| CCCCGCCC | 0.139 |
| CAGCCGCA | 0.215 |
| AAGAACCA | -0.0227 |
| CGCCTTAC | 0.405 |
| ATGTGGCA | 0.27 |
| ACCCGTGA | -0.0351 |
| ACAGGTAG | -0.126 |
| ATGTGCCA | 0.137 |
| CCCTATTC | -0.0984 |

| Sequence | PBM E-score |
| --- | --- |
| TAGCACCA | -0.0587 |
| CCACGCCA | 0.0283 |
| CTAAGTAG | 0.0172 |
| CCGCCGAA | 0.216 |
| AACTGAGC | -0.0352 |
| ACCTCGTA | -0.0684 |
| ATGCCACG | 0.275 |
| GAGCCATA | 0.0155 |
| ACATTAAT | 0.0799 |
| CAAAGCCA | 0.0366 |
| AAAATGCA | -0.0731 |
| GGCGCCAA | 0.379 |
| CCTGCTTA | -0.0853 |
| ACCGTTTA | 0.168 |
| ACCGCGCT | 0.077 |
| CAGACGGA | 0.0941 |
| CACCGTCG | -0.114 |
| ACCATGCC | 0.199 |
| GCCGGCGC | 0.346 |
| CGGCCTTC | 0.322 |
| ACGGCTTG | 0.335 |
| AGGCTGTA | 0.0388 |
| CTGGAGTC | -0.362 |
| AGGGTAAC | -0.165 |
| CGGCATCC | 0.353 |
| CCCGCGGA | 0.0756 |

| Sequence | PBM E-score |
| --- | --- |
| CAGTCGGG | -0.14 |
| ATCCGCGG | 0.13 |
| AGGGAAAA | 0.0119 |
| TCCGAAAA | -0.159 |
| CGCGCCTC | 0.377 |
| CCGCCGTA | 0.42 |
| TGCCGCAA | 0.333 |
| GCGCTCGA | 0.0767 |
| GGCACGCA | 0.288 |
| CCCGCCGA | -0.0885 |
| CGCGTGCA | 0.0968 |
| ATGGCGCG | 0.196 |
| AGATAACT | -0.103 |
| ATGCGGCA | 0.467 |
| AGATCCAA | 0.0566 |
| CGTCAGAG | -0.0954 |
| AACGGCAC | 0.472 |
| AGCTATGA | -0.183 |
| GCCTCTAA | 0.0553 |
